Results reported in PubChem BioAssay AID1159580 (chemical genetic matrix, 2015).
The campaign covered roughly 5,500 compounds. About 2,000 (36%) were called active. Another 18% or so got no clear call; they are omitted. Cut-off read from the data, not from the text of the source: active = normalized growth mostly below about 0.91 (no sharp cut-off); inconclusive = no clear call, values can overlap the other calls; inactive = mostly above about 0.92. The list shows a part of the results.

Assay: chemical genetic growth profiling, strain panel (AID 1159580);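 note: tested at 20 µM; growth read once vehicle control cultures reached saturation at 30 °C; 1 = growth at the plate median or of vehicle wells; lower values mean less growth of the strain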
Details: growth OD

Measured: normalized growth

NC(=O)c1ccccc1O
inactive: S. cerevisiae deletion strains, locus YJR066W, strain TOR1, stronger effect = lower value 0.999 | S. cerevisiae deletion strains, locus YKL009W, strain mrt4, stronger effect = lower value 1.01 | S. cerevisiae deletion strains, locus YKL068W, stronger effect = lower value 0.995 | S. cerevisiae deletion strains, locus YKL085W, strain MDH1 (second series), stronger effect = lower value 1 | S. cerevisiae deletion strains, locus YKL085W, strain MDH1, stronger effect = lower value 1 | S. cerevisiae deletion strains, locus YKL160W, strain elf1, stronger effect = lower value 0.985 | S. cerevisiae deletion strains, locus YKL190W, strain CNB1, stronger effect = lower value 0.998 | S. cerevisiae deletion strains, locus YKR001C, strain vps1, stronger effect = lower value 1 | S. cerevisiae deletion strains, locus YKR026C, strain gcn3, stronger effect = lower value 0.971 | S. cerevisiae deletion strains, locus YKR091W, strain srl3, stronger effect = lower value 0.971 | S. cerevisiae deletion strains, locus YLL001W, strain dnm1, stronger effect = lower value 0.909 | S. cerevisiae deletion strains, locus YLL026W, stronger effect = lower value 0.993 | S. cerevisiae deletion strains, locus YLL041C, strain sdh2, stronger effect = lower value 0.969 | S. cerevisiae deletion strains, locus YLR027C, strain aat2, stronger effect = lower value 0.981 | S. cerevisiae deletion strains, locus YLR039C, strain RIC1, stronger effect = lower value 1 | S. cerevisiae deletion strains, locus YLR058C, strain SHM2, stronger effect = lower value 1.01 | S. cerevisiae deletion strains, locus YLR102C, strain apc9, stronger effect = lower value 1.01 | S. cerevisiae deletion strains, locus YLR113W, strain HOG1, stronger effect = lower value 0.999 | S. cerevisiae deletion strains, locus YLR221C, strain rsa3, stronger effect = lower value 1.03 | S. cerevisiae deletion strains, locus YLR258W, strain gsy2, stronger effect = lower value 0.988 | S. cerevisiae deletion strains, locus YLR262C, strain YPT6 (second series), stronger effect = lower value 0.947 | S. cerevisiae deletion strains, locus YLR262C, strain YPT6, stronger effect = lower value 0.986 | S. cerevisiae deletion strains, locus YLR268W, strain sec22, stronger effect = lower value 1.04 | S. cerevisiae deletion strains, locus YLR320W, strain mms22, stronger effect = lower value 0.996 | S. cerevisiae deletion strains, locus YLR330W, strain CHS5, stronger effect = lower value 1.01 | S. cerevisiae deletion strains, locus YLR342W, strain FKS1 (second series), stronger effect = lower value 1.02 | S. cerevisiae deletion strains, locus YLR342W, strain FKS1, stronger effect = lower value 0.978 | S. cerevisiae deletion strains, locus YLR357W, strain rsc2, stronger effect = lower value 0.952 | S. cerevisiae deletion strains, locus YLR370C, strain arc18, stronger effect = lower value 0.964 | S. cerevisiae deletion strains, locus YLR371W, strain rom2, stronger effect = lower value 1.01 | S. cerevisiae deletion strains, locus YLR384C, strain iki3, stronger effect = lower value 0.963 | S. cerevisiae deletion strains, locus YLR418C, strain cdc73, stronger effect = lower value 1.02 | S. cerevisiae deletion strains, locus YML016C, strain PPZ1, stronger effect = lower value 1 | S. cerevisiae deletion strains, locus YML032C, strain rad52, stronger effect = lower value 1.01 | S. cerevisiae deletion strains, locus YML120C, strain ndi1, stronger effect = lower value 0.954 | S. cerevisiae deletion strains, locus YML124C, strain tub3, stronger effect = lower value 1.01 | S. cerevisiae deletion strains, locus YMR058W, strain fet3, stronger effect = lower value 0.987 | S. cerevisiae deletion strains, locus YMR078C, strain ctf18, stronger effect = lower value 1 | S. cerevisiae deletion strains, locus YMR125W, strain sto1, stronger effect = lower value 0.962 | S. cerevisiae deletion strains, locus YMR129W, stronger effect = lower value 0.974 | S. cerevisiae deletion strains, locus YMR205C, strain PFK2, stronger effect = lower value 0.978 | S. cerevisiae deletion strains, locus YMR223W, strain ubp8, stronger effect = lower value 0.988 | S. cerevisiae deletion strains, locus YMR231W, strain pep5, stronger effect = lower value 0.965 | S. cerevisiae deletion strains, locus YMR307W, strain GAS1, stronger effect = lower value 1.03 | S. cerevisiae deletion strains, locus YNL067W, strain RPL9B, stronger effect = lower value 0.99 | S. cerevisiae deletion strains, locus YNL071W, strain lat1, stronger effect = lower value 0.974 | S. cerevisiae deletion strains, locus YNL183C, strain NPR1, stronger effect = lower value 0.985 | S. cerevisiae deletion strains, locus YNL209W, strain ssb2, stronger effect = lower value 0.98 | S. cerevisiae deletion strains, locus YNL233W, strain BNI4, stronger effect = lower value 1 | S. cerevisiae deletion strains, locus YNL248C, strain rpa49, stronger effect = lower value 0.982 | S. cerevisiae deletion strains, locus YNL250W, strain rad50, stronger effect = lower value 1 | S. cerevisiae deletion strains, locus YNL271C, strain bni1, stronger effect = lower value 1.02 | S. cerevisiae deletion strains, locus YNL298W, strain CLA4, stronger effect = lower value 1.02 | S. cerevisiae deletion strains, locus YNL307C, strain MCK1, stronger effect = lower value 1.02 | S. cerevisiae deletion strains, locus YNL322C, strain KRE1 (second series), stronger effect = lower value 0.954 | S. cerevisiae deletion strains, locus YNL322C, strain KRE1, stronger effect = lower value 0.998 | S. cerevisiae deletion strains, locus YNR049C, strain mso1, stronger effect = lower value 0.974 | S. cerevisiae deletion strains, locus YNR052C, strain pop2, stronger effect = lower value 1.01 | S. cerevisiae deletion strains, locus YOL006C, strain TOP1, stronger effect = lower value 0.998 | S. cerevisiae deletion strains, locus YOL012C, strain htz1 1.16 | S. cerevisiae deletion strains, locus YOL147C, strain pex11, stronger effect = lower value 1.01 | S. cerevisiae deletion strains, locus YOR001W, strain rrp6, stronger effect = lower value 0.957 | S. cerevisiae deletion strains, locus YOR061W, strain CKA2, stronger effect = lower value 1 | S. cerevisiae deletion strains, locus YOR069W, strain VPS5, stronger effect = lower value 1 | S. cerevisiae deletion strains, locus YOR070C, strain gyp1, stronger effect = lower value 1 | S. cerevisiae deletion strains, locus YOR080W, strain dia2, stronger effect = lower value 0.981 | S. cerevisiae deletion strains, locus YOR083W, strain WHI5, stronger effect = lower value 0.957 | S. cerevisiae deletion strains, locus YOR106W, strain vam3, stronger effect = lower value 0.94 | S. cerevisiae deletion strains, locus YOR136W, strain idh2, stronger effect = lower value 0.989 | S. cerevisiae deletion strains, locus YOR144C, strain elg1, stronger effect = lower value 1 | S. cerevisiae deletion strains, locus YOR184W, strain ser1, stronger effect = lower value 0.895 | S. cerevisiae deletion strains, locus YOR231W, strain MKK1, stronger effect = lower value 1.03 | S. cerevisiae deletion strains, locus YOR265W, strain rbl2, stronger effect = lower value 0.98 | S. cerevisiae deletion strains, locus YOR270C, strain vph1, stronger effect = lower value 0.963 | S. cerevisiae deletion strains, locus YOR290C, strain snf2, stronger effect = lower value 0.999 | S. cerevisiae deletion strains, locus YOR316C, strain cot1, stronger effect = lower value 1 | S. cerevisiae deletion strains, locus YPL051W, strain arl3, stronger effect = lower value 1.01 | S. cerevisiae deletion strains, locus YPL078C, strain atp4, stronger effect = lower value 0.94 | S. cerevisiae deletion strains, locus YPL106C, strain sse1, stronger effect = lower value 0.936 | S. cerevisiae deletion strains, locus YPL240C, strain hsp82, stronger effect = lower value 0.977 | S. cerevisiae deletion strains, locus YPL241C, strain CIN2, stronger effect = lower value 1.01 | S. cerevisiae deletion strains, locus YPL256C, strain CLN2, stronger effect = lower value 1.05 | S. cerevisiae deletion strains, locus YPR119W, strain clb2, stronger effect = lower value 0.999 | S. cerevisiae deletion strains, locus YPR141C, strain kar3, stronger effect = lower value 1.01 | S. cerevisiae deletion strains, locus YPR163C, strain tif3, stronger effect = lower value 1.01 | S. cerevisiae deletion strains, locus YPR167C, strain met16, stronger effect = lower value 1.01 | S. cerevisiae deletion strains, strain wtn01, stronger effect = lower value 1.03 | S. cerevisiae strains, strain wild type, stronger effect = lower value 1.01
